Screening data as filed in PubChem BioAssay.
Beta apoptosis – beta cell apoptosis inhibition | INS-1E cytokine-induced death, ATP luminescence, 48 h; percent of positive-control rescue, neutral wells zero | protection from apoptosis, % (concentration not given with the values) | 300,000 tested, 0.8% active | AID 435005;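 active = Every replicate reaches about 75%, or at least half do and their mean reaches it too, limit read from the data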;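 also: 0% = cytokine-treated negative control wells and 100% = positive control rescue; higher means more ATP so stronger rescue from cytokine killing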
Jurkat NFkB inh – inhibitors of the PMA/ionomycin-induced NF-kB reporter in Jurkat cells; PMA/ionomycin-induced NF-kB luciferase reporter, luminescence; inhibition, % at 4 µM; 330,000 tested, 0.53% active; in the data active = inhibition above about 50%
697 NFkB inh – inhibitors of the PMA/ionomycin-induced NF-kB reporter in 697 B cells. 697 B-cell NF-kB luciferase reporter, 16 h. inhibition, % at 4 µM. 330,000 tested, 0.33% active. AID 435022; in the data active = inhibition above about 35%
Mdm2-MdmX inh – inhibitors of human Mdm2/MdmX interaction; AID 485346; SaOS-2 split-luciferase Mdm2/MdmX complementation, luminescence; 330,000 tested, 3% active; inhibition, % at 8 µM;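 active = inhibition of at least 50% at 8 µM in the primary screen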
Gli-Sufu antag – Gli-Sufu pathway antagonism. inhibition, % at 5 µM. AID 588413. Sufu-KO-LIGHT fibroblasts, Gli luciferase reporter luminescence. 340,000 tested, 0.74% active;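 active = inhibition above about 55%, limit read from the data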;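 also: 0% = DMSO-treated cells and 100% = wells with medium but no cells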
* hit, by the source's call; / = no result given. An excerpt weighted towards active compounds, which were near 4% of everything screened.

SMILES	Beta apoptosis	Jurkat NFkB inh	697 NFkB inh	Mdm2-MdmX inh	Gli-Sufu antag
Cc1ccccc1OCCCCn1cnc2ccccc21	103.1*	21.8	-48.6	12.0	42.4
COC(=O)[C@H](Cc1ccccc1)N(Cc1ccccc1)S(=O)(=O)N(Cc1ccccc1)[C@@H](Cc1ccccc1)C(=O)OC	118.7*	-5.9	20.9	40.1	36.8
O=C(OCN1C(=O)c2ccccc2C1=O)c1cccc(S(=O)(=O)N2CCOCC2)c1	-11.4	5.7	2.7	24.3	-6.1
COc1ccc(OCc2nc(N)nc(Nc3ccccc3OC)n2)cc1	-10.6	-5.6	-3.5	-9.1	-5.9
COc1ccc(-c2noc(CN(C)C(=O)c3ccc4c(c3)OCO4)n2)cc1	-2.3	-1.2	10.9	2.7	-14.3
Cc1ccc(C)c(Nc2nc3c(S(=O)(=O)c4ccccc4)nnn3c3ccccc23)c1	11.6	14.1	-2.3	36.9	24.5
Cc1ccnc(NC(=O)Cc2ccc([N+](=O)[O-])cc2)c1	-4.5	-4.3	10.2	13.6	-22.5
Cc1ccc(N(C)C(=O)c2ccc3c(Cl)c4c(nc3c2)CCC4)cc1C	5.2	-8.5	-9.8	-3.0	-39.6
Cc1cccc(C)c1NC(=O)COC(=O)/C=C/c1ccc(S(=O)(=O)N2CCOCC2)cc1	-9.1	-134.9	4.3	3.9	0.2
S=C(NCc1ccccc1)Nc1ccc(Cl)cc1	1.1	-11.5	1.3	3.5	-5.0
Cc1cc(C)nc(-n2nc(C)cc2Nc2ccccc2)n1	84.6*	-9.4	-46.2	2.2	1.5
CCCCNC1=CC(=O)C(=O)c2ccccc21	99.1*	-3.3	14.1	-11.1	-2.2
CC(C)Oc1ccc(C(=O)Nc2ccc(NC(=O)c3ccco3)c(Cl)c2)cc1	-3.5	-35.8	-16.0	2.3	11.9
Cc1onc(-c2ccccc2)c1C(=O)NC(=S)NNC(=O)c1ccccc1O	84.6*	12.2	-16.7	29.5	-10.2
Cc1ccc(Sc2cc(C)nc(-c3ccccn3)n2)cc1	86.7*	-22.7	-48.0	-4.2	-30.1
Clc1ccc2nnnc(-c3ccccc3)c2c1	99.1*	/	/	/	-8.3
CC1(C)CC(=O)c2c(oc3ccc(NS(=O)(=O)c4cccc5cccnc45)cc23)C1	-0.7	6.1	-1.1	3.5	13.0
O=S(=O)(c1cc(Cl)ccc1Cl)N1CCCC1	-1.9	2.2	-5.4	-2.1	5.1
Fc1ccc(CN(Cc2ccccc2)C(c2cccs2)c2nnnn2C2CCCCC2)cc1 (configuration not stated)	93.8*	-4.5	6.9	23.5	16.3
N=c1ccn(Cc2ccc(Cl)cc2Cl)cc1	103.1*	46.9	34.8	17.2	27.9
Cc1ccc(S(=O)(=O)/N=C2\C(=O)c3ccccc3C([O-])=C2n2cc[n+](CCC(C)C)c2)cc1	90.5*	22.0	0.6	21.3	9.5
CCOC(=O)CSc1c(-c2ccc(Cl)cc2)[nH]c2ccccc12	-6.6	4.4	-3.0	7.0	-4.3
c1ccc2c(c1)ncn2CCCCOc1ccc2c(c1)CCC2	91.2*	8.6	-45.4	13.9	31.9
O=[N+]([O-])c1ccc(/C=N/n2c(CO)nc3ccccc32)s1	80.6*	19.5	-17.9	34.0	28.4
Cc1ccc(C2CC(c3ccc(C)cc3)n3nc(N)nc3N2)cc1 (configuration not stated)	102.9*	3.7	9.7	10.3	-7.6
SMILES	Beta apoptosis	Jurkat NFkB inh	697 NFkB inh	Mdm2-MdmX inh	Gli-Sufu antag
CCOC(=O)c1c(C)[nH]c(C(=O)Nc2cc(OCC)c(N3CCOCC3)cc2OCC)c1C	29.0	-3.5	-8.2	38.0	15.5
CN(C)c1nc(N/N=C/c2ccccc2O)nc(Nc2ccc(F)cc2)n1	106.1*	3.5	-5.3	43.4	20.2
CNc1cccnc1C=NNC(N)=S	/	/	/	/	84.5*
CN1C=C/C(=C\c2cc[n+](C)c3ccccc23)c2ccccc21	/	/	/	/	77.4*
Cc1cc(Cl)n2c(nc3cc(F)c(F)cc32)c1C#N	/	/	/	/	61.9*
CC(C)C(CCNCc1ccccn1)c1ccc(Cl)cc1 (configuration not stated)	2.6	3.2	-10.3	18.4	18.3
O=S(=O)(c1ccccc1)N1CCN(c2cc(-c3ccccc3)nc3ncnn23)CC1	29.4	40.9	11.7	-15.2	56.7*
O=C(c1ccc(-c2ccc(Cl)cc2)o1)N1CCN(c2ccc([N+](=O)[O-])cc2Cl)CC1	113.3*	9.6	18.8	2.6	34.2
CN(C)C1=NC[C@H](Cc2ccccc2)N1CCCC1CCCCC1	86.8*	17.1	-30.4	43.2	50.0
CN(C)c1ccc(CNc2ncnc3sccc23)cc1	37.5	5.1	-25.2	-12.4	62.7*
CCC(C)(C)c1ccc(OCCCC[n+]2cccc(C)c2)c(C(C)(C)CC)c1	/	/	/	/	87.4*
CC[n+]1ccc(/C=C2\Sc3ccccc3N2CCCS(=O)(=O)[O-])c2ccccc21	-4.1	-4.3	14.5	4.7	-2.1
Cc1ccc(C(=O)NC(=S)Nc2cccnc2Cl)cc1	-1.7	-107.0	-57.8	-75.8	-72.2
COC1=C(Nc2ccccc2OC)C(=O)c2ccccc2C1=O	83.3*	15.2	4.8	-1.1	18.8
Cc1ccc2c(C)c(C)c(=O)n(C)c2c1	/	/	/	/	20.2
CCCCCCCn1c2c(c(=N)c3c1CCC3)CCCC2	/	/	/	/	89.5*
COc1ccc(OC)c(S(=O)(=O)Nc2ccc(O)c3ccccc23)c1	102.6*	32.1	10.7	20.1	-3.5
Cc1cccc(Nc2c3c(nc4ccccc24)CCC3)c1	34.0	36.5	-34.4	26.9	5.3
C[C@@H]1CC=C[C@H]2[C@H]1C(=O)N(Cc1ccccc1)[C@H]2c1ccc(-c2ccc(F)cc2)cc1F	3.1	1.2	-2.2	28.1	-3.6
CN(Cc1c(F)cccc1Cl)C(=O)c1cc2ccccc2o1	98.9*	1.9	8.1	-26.3	-8.7
COc1ccc(NC(=O)CNC(=O)c2nn(-c3ccc(OC)cc3OC)c(=O)c3ccccc23)c(OC)c1	0.2	8.8	15.3	5.9	7.8
COc1ccc(/C=C/c2c([N+](=O)[O-])c(=O)n(C)c(=O)n2C)cc1OC	-7.7	4.4	3.2	14.3	-7.7
COc1ccc(OC)c(N(CC(=O)Nc2cccnc2)S(=O)(=O)c2ccccc2)c1	-0.5	12.6	-10.3	11.1	10.7
CCCCOc1ccc(Br)cc1CSC(=N)N	/	/	/	/	64.8*
COc1cc(OC)cc(-c2nc3ccccc3s2)c1	2.0	-106.1	-71.6	-89.9	-22.9
COc1cccc(/C=N/Nc2ccnc(=O)[nH]2)c1O	92.7*	-12.6	-36.0	34.8	39.4
O=C(c1cc(S(=O)(=O)N2CCOCC2)ccc1Cl)N1CCc2ccccc2C1	-2.4	-14.2	6.5	6.2	-1.1
COc1cc(OC)cc(-c2c(C#Cc3ccsc3)c3cc(Br)ccc3n2C)c1	12.6	-9.2	-13.2	-9.8	-0.2
CCN1C(=NCC2CC2)N[C@@H](c2cccc(C(F)(F)F)c2)C(C(=O)OC)=C1C	7.3	6.1	-7.6	27.9	95.9*
CCCc1nc2c(=O)n(C)c(=O)nc-2n(C)n1	/	/	/	/	58.9*
